Inconclusive results are not listed. The source made the active and inactive calls. Calls come from the whole dose curve; as a rule, active = well fitted cell-killing curve with a large enough effect in the repeat runs; inconclusive = weak or mixed curves; inactive = flat fitted curve, though single readings scatter.
test: qHTS RealTime-Glo MT Cell Viability Assay in HepG2 cells - 8 hour (AID 1224873); conditions: RealTime-Glo luminescence; series mostly up to 76.8 µM; note: nearly all actives have a fitted effect of over 55% in size
Source text: National Center for Advancing Translational Sciences [NCATS]
NIH Chemical Genomics Center [NCGC]
U.S. Environmental Protection Agency [EPA]
National Institutes of Environmental Health Sciences [NIEHS]
National Toxicology Program [NTP]
U.S. Food and Drug Administration [FDA]
Measure of cell viability is critical in the cell-base assay. Analysis of cell viability is necessary for the characterization of cell responses to cytotoxic drugs and environmental stress. A RealTime-Glo MT Cell Viability Assay to monitor cell viability in real time of continues cell culture during 40 hours of compound treatment was used to screen Tox21 10K library compounds in HepG2 cells. The RealTime-Glo MT Cell Viability Assay is a nonlytic, homogeneous, bioluminescent method to measure cell viability in real time using a simple, plate-based method. The assay involves adding NanoLuc luciferase and a cell-permeant prosubstrate to cells in culture. Viable cells reduce the proprietary prosubstrate to generate a substrate for NanoLuc luciferase. This substrate diffuses from cells into the surrounding culture medium, where it is rapidly used by the NanoLuc Enzyme to produce a luminescent signal. The signal correlates with the number of viable cells, making the assay well suited for cytotoxicity studies.
Tox21 Assay Protocol Summary:
The mixture of HepG2 cell suspension and reagents were dispensed at 600cells/6 ul/well in 1536-well tissue culture treated black solid bottom plates using a Multidrop dispenser. After the assay plates were incubated at a 37 C/5% CO2 incubator for 5 hours, 23 nL of compounds dissolved in DMSO, positive and negative controls was transferred to the assay plate by a pintool work station. The plates were incubated at 37 C for 40 hours. The luminescence intensity were measured at 0h, 8h, 16h, 24h, 32h and 40h time points using ViewLux plate reader during compound treatment.

Compound	outcome
O=P(OC(CCl)CCl)(OC(CCl)CCl)OC(CCl)CCl	inactive
COc1ccc(Cl)cc1C(=O)NCCc1ccc(S(=O)(=O)NC(=O)NC2CCCCC2)cc1	inactive
c1ccc2scnc2c1	inactive
CCOC(=O)NNc1nncc2ccccc12	inactive
O=C(CC(C(=O)OC1CCCCC1)S(=O)(=O)O)OC1CCCCC1 (stereo not given)	inactive
C=C(C)C(=O)Nc1ccc(Cl)c(Cl)c1	inactive
O=C(O)c1cc(O)c(O)c(O)c1	inactive
C=C(C)C(=O)OCCOCCOCCOC(=O)C(=C)C	inactive
CCCSc1ccc2nc(NC(=O)OC)[nH]c2c1	inactive
CC1=CC(=O)NS(=O)(=O)O1	inactive
CC(=O)Nc1cccc(O)c1	inactive
CCCCOC(=O)COc1ccc(Cl)cc1Cl	inactive
c1ccc(OCCOc2ccccc2)cc1	inactive
CCCCCC(N)=O	inactive
C/C=C1/CC2C=CC1C2 (stereo not given)	inactive
CCCCCCCCCCCCCCO	inactive
CCCCCCOCCO	inactive
N[C@@H](Cc1cc(I)c(Oc2cc(I)c(O)c(I)c2)c(I)c1)C(=O)O	inactive
CCCCCCCCCCCCCCCO	inactive
Cc1cccnc1	inactive

Compound	outcome
COc1ccc(Nc2ccccc2)c(C)c1	inactive
CCN(CC)c1ccc(C(=O)c2ccccc2C(=O)O)c(O)c1	inactive
COS(C)(=O)=O	inactive
O=c1[nH]nnc2ccccc12	inactive
O=S(=O)(O)c1ccc2ccccc2c1	inactive
c1c[nH]cn1	inactive
CC(C)(C)[C@@H](O)[C@@H](Cc1ccc(Cl)cc1)n1cncn1	inactive
CC(=O)c1ccccc1	inactive
CCCCCCCCCCCCOCCO	inactive
CSCCC=O	inactive
CCCCCC1=CCCC1=O	inactive
C#CCN(C)Cc1ccccc1	inactive
OCCOCCN1CCN(C2=Nc3ccccc3Sc3ccccc32)CC1	inactive
CCCCN(CCCC)CCCC	inactive
Cc1ccc(S(N)(=O)=O)cc1	inactive
O=C(O)CCCCCCCCCCC(=O)O	inactive
CCCCCOC(C)=O	inactive
Cc1cccc(O)c1	inactive
CCCCC(CC)CO (stereo not given)	inactive
CC(=O)Nc1ccccc1	inactive

Reference: PubChem BioAssay (Tox21)
